Bioassay records (PubChem)
Pf growth 48h – inhibits P. falciparum growth in the first generation, 48 h; P. falciparum luciferase growth in erythrocytes, 48 h; Potency, µM (series often up to 28.7 µM), for the others: at the highest dose activity change, negative = inhibition, hits mostly inhibitors; 5.9% of 310,000 active; AID 504832; note: % is set by controls: 0 for no effect and ±100 for the full control effect
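In quantitative HTS format, infected erythrocytes bearing luciferase-reporter parasites were treated for a single generation at 37 C. Luminescence after adding detection reagent served as the growth measure.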
Sm TGR inh – blocks Schistosoma mansoni thioredoxin glutathione reductase; Q962Y6; purified TGR, DTNB reduction, TNB absorbance 405 nm; Potency, µM (top dose mostly 114 µM), for inactives: at the highest dose activity change, negative = inhibition, actives largely listed as inhibitors; 3% of 360,000 active; note: % is set by controls: 0 for no effect and ±100 for the full control effect; nearly all actives have a fitted effect of over 60% in size
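First, TGR (20 nM dispensed) and NADPH were mixed with compound. Second, a 15 min room-temperature incubation followed. Third, further NADPH and then DTNB were added to start the reaction. Finally, TNB absorbance was monitored kinetically.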
Pf growth 96h – P. falciparum growth inhibition at 96 hours. P. falciparum luciferase reporter growth, 96 h. Potency, µM (series often up to 28.7 µM), for the others: at the highest dose activity change, negative = inhibition, hits mostly inhibitors. 6.9% of 320,000 active; note: % is set by controls: 0 for no effect and ±100 for the full control effect
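Two parasite generations (96 h, 37 C, 5% CO2) of compound exposure in infected erythrocytes (0.05% parasitemia, 2% hematocrit). Luciferase-reporter P. falciparum; decreased luminescence indicates inhibited growth, aimed at apicoplast-acting delayed death.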
AMA1 RON2 block – disrupts binding of P. falciparum AMA1 to RON2 | AID 720542 | 0.2% of 360,000 active | AlphaScreen AMA1-biotinylated RON2 peptide binding | Potency, µM (doses to about 58.2 µM), for inactives: at the highest dose activity change, negative = inhibition, hits mostly inhibitors;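 note: 0% = vehicle wells and -100% = peptide control; nearly all actives have a fitted effect of over 45% in size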
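AMA1 (3D7) with his tag at 25 nM final met compounds first, then biotinylated RON2 peptide at 25 nM; detection used donor plus acceptor beads, 10 µg/mL apiece, read by AlphaScreen after 30 min at room temperature.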
NS1 function inh – blocks influenza NS1 protein function. Potency, µM (top dose mostly 46.1 µM), for inactives: at the highest dose activity, positive = more growth. 0.4% of 270,000 active; calls by dose curve; note: actives are rising curves; nearly all actives have a fitted effect of over 50% in size
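Recovery from NS1-induced slow growth read by OD600 in budding yeast switched to galactose assay medium (pH 6.0, -URA) at 1:100 dilution. Compound 23 nl per well; the matching strain lacking NS1 serves as control.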
* = called active by the depositor; u = inconclusive; x = no result given; [ ] = remark or other dose. Shown are actives, neighbours in structure and some others; about 11% of the full set was active somewhere. Unless noted, calls come from the whole dose curve; as a rule, active = well fitted curve in the direction sought with a large enough effect; inconclusive = small, poorly fitted or top-dose-only effect, or another doubt; inactive = no such curve, though single readings can be large; an effect the other way counts as inactive or inconclusive. Potency is the fitted concentration of half-maximal effect.

SMILES	Pf growth 48h	Sm TGR inh	Pf growth 96h	AMA1 RON2 block	NS1 function inh
COC(=O)C1=C(c2ccc(C(C)=O)cc2)C[C@@H]2CC[C@H]1N2C(=O)NCc1ccc(C(F)(F)F)cc1	u	4%	u	-3%	x
COc1cccc(CN(C)C(=O)/C=C/c2ccc(S(=O)(=O)N3CCCCCC3)cc2)c1	12µM*	-22%	12µM*	-4%	u
CC1CN(C(=O)NCc2ccccc2)c2cc(Cl)ccc2O1 (stereo not given)	-15%	-12%	2.6µM*	3%	-7%
O=C(c1cccc(Cl)c1)n1nc(-c2cccnc2)nc1NCc1ccccc1	x	13%	x	x	x
CC(C)CCNC(=O)C1CC(=O)N(C2CCCC2)C1 (stereo not given)	x	3%	4%	-12%	0%
COCC(O)Cn1ccnc1N=Nc1ccccc1 (stereo not given)	x	x	x	2%	x
Cn1cncc1C#Cc1c(C=O)[nH]c2ccccc12	8.3µM*	-27%	5.2µM*	5%	x
Cc1ccccc1-n1ncc2c1CC(C)(C)CC2NC(=O)CCn1cncn1 (stereo not given)	u	-17%	80%	3%	-9%
CCCCN(CC)C(=O)c1nn(C)c2c1CSc1ccccc1-2	x	45µM*	x	x	x
CCCS(=O)(=O)c1c(S(=O)(=O)CCC)c2cc(CC)ccn2c1C(=O)OC	u	3%	-19%	u	-43%
Cc1ccc(NC(=O)c2cc(NC(=O)c3ccco3)ccc2N2CCCCC2)cc1	6.6µM*	-3%	-29%	0%	-5%
CC1(c2ccc(OC(F)F)cc2)NC(=O)N(CC(=O)NCCC2=CCCCC2)C1=O (stereo not given)	u	-15%	-24%	-6%	x
O=C(c1ccc(-c2ccccc2)c(F)c1)C1CCCN(C(=O)c2cncs2)C1 (stereo not given)	u	-4%	13µM*	-6%	-53%
CCOc1ccc2c(c1)OC(c1ccccc1)(C(F)(F)F)NC2=O (stereo not given)	1.7µM*	-4%	0.23µM*	41%	21%
C/C(=C\C(=S)Nc1ccccc1)Nc1ccc2ccccc2c1	9.3µM*	-16%	u	3%	-45%
CCc1nccn1CCC(=O)N1CCCC(Nc2ccc(F)cc2)C1 (stereo not given)	10%	-5%	u	-4%	-10%
CCCCCCCC[n+]1cccc(C(=O)N(CC)CC)c1	u	3%	8.3µM*	-7%	10%
COc1cccc(/C=N/n2c(C)c3c(C)nnc(C)c3c2C)c1O	x	x	x	x	7%
O=C(/C=C/[C@H]1O[C@@H](n2cnc3c(NC(=O)c4ccccc4)ncnc32)[C@H](O)[C@@H]1O)NCC(c1ccccc1)c1ccccc1	x	x	x	67%	x
Cc1ccc(-c2c[n+](CC(=O)Nc3nc(-c4ccccc4)cs3)c3n2CCC3)cc1	u	-6%	u	0%	0%
Cc1ccc(C)c(NC(=O)CCCN2C(=O)COc3ccc(C)cc32)c1	x	-23%	x	x	x
Cc1nnc2ccc(-c3cccc(NS(C)(=O)=O)c3)nn12	-1%	7%	10%	1%	x
Cc1cc(C)c(COc2ccc(/C=N/n3c(C)n[nH]c3=S)cc2)c(C)c1	12µM*	-12%	12%	11%	-34%
COc1ccc(OC)c(Nc2nc(-c3sc(NC(=O)c4ccccc4)nc3C)cs2)c1	u	1%	-22%	x	27%
CC(=O)C1=C(C)OC(N)=C(C#N)C1c1cccc([N+](=O)[O-])c1 (stereo not given)	16%	14µM*	9%	-4%	x
SMILES	Pf growth 48h	Sm TGR inh	Pf growth 96h	AMA1 RON2 block	NS1 function inh
Cc1ccc(Nc2nnc(C3C(=O)N(C)C4(C)CC3c3cc(Br)ccc3O4)s2)cc1 (stereo not given)	0%	-2%	20%	-18%	13%
CN1C[C@@H]2C(c3ccc(C(F)(F)F)cc3)C3(c4ccc(C#N)cc4)CC2(C3)[C@H]1c1ccccc1 (stereo not given in full)	12µM*	-19%	12µM*	-4%	-16%
CCc1ccc(-n2c(=O)c3ccccc3n(Cc3ccccc3C#N)c2=O)cc1	x	-5%	x	x	x
CC1CCCN(S(=O)(=O)c2ccc(NC(=O)CN3CCCCC3)cc2)C1 (stereo not given)	-8%	-4%	u	-3%	6%
O=C(CSc1nc(=O)n(CCN2CCOCC2)c2c1CCC2)Nc1cccc(Cl)c1	x	7%	x	x	x
O=C(COc1ccc(C(=S)N2CCCC2)cc1)Nc1ccc(F)cc1	-22%	9%	10µM*	-12%	-11%
O=C(COC(=O)c1c(F)cccc1Cl)NCC1CCCCC1	x	x	x	-5%	x
CCOC(=O)COc1ccc([N+](=O)[O-])cc1-c1ccnc2cc(-c3ccc(Cl)cc3)nn12	x	5%	x	x	x
COC(=O)c1cc(NC(=O)c2ccc(F)cc2)cc(C(=O)OC)c1	26%	x	0%	4%	-7%
CCOc1ccccc1/C=C/c1onc(C)c1S(=O)(=O)N1CCC(C(=O)NC)CC1	u	3%	-24%	0%	9%
COc1ccc(C(=O)NC2CCC(O)CC2)cc1S(=O)(=O)NCc1ccc(Cl)cc1 (stereo not given)	13µM*	-11%	u	-1%	x
CC(NC(=O)c1cccc(OC2CCN(C3CCN(C)CC3)CC2)c1)c1ccccc1 (stereo not given)	u	14µM*	u	13%	9%
Cc1ccc(S(=O)(=O)NC2=C(N3CCN(Cc4ccccc4)CC3)C(=O)c3ccccc3C2=O)cc1	u	-1%	x	u	7%
COc1ccc(C(=O)NCC(c2ccco2)N2CCc3ccccc3C2)c(OC)c1 (stereo not given)	x	x	x	-6%	x
O=C(CCl)N(Cc1ccccc1)c1ccccc1	10µM*	5µM*	u	-4%	x
CCC1C(=O)CC(c2ccco2)NC1c1ccco1 (stereo not given)	-17%	-25%	-5%	3%	2%
COc1ccc(N2CC(C)Cn3c2nc2c3c(=O)n(Cc3ccc(C)cc3)c(=O)n2C)c(OC)c1 (stereo not given)	4.7µM*	7%	u	1%	x
COc1cccc(NC(=O)Nc2nnc(N3C(C)CCCC3C)s2)c1 (stereo not given)	13µM*	-6%	u	2%	-4%
CC(C)c1nn2c(=O)cc(CSc3ccccc3NC(=O)c3ccccc3F)nc2s1	u	11%	8.3µM*	13%	-15%
COc1cc(OC)c(NC(C)C(=O)N2CCCC2)cc1Cl (stereo not given)	-14%	-21%	-4%	-17%	x
CSc1cccc(CN2CCC(CCC(=O)NC3CC3)CC2)c1	8%	8%	-13%	30%	-7%
COc1cc(OC)c2ccc(=O)oc2c1C(CC(=O)N1CCCC1)c1ccc(N(C)C)cc1 (stereo not given)	u	-10%	u	-15%	-27%
C=CCN1CC[C@]23c4c5ccc(O)c4O[C@@H]2/C(=N/N=C2\CC[C@@]4(O)C6Cc7ccc(O)c8c7[C@@]4(CCN6CC=C)[C@@H]2O8)CC[C@@]3(O)C1C5	x	x	x	x	-1%
CCOc1cc(C(F)(F)F)cnc1/C(N)=N/O	63%	11%	34%	85%	0%
CCOC(=O)c1ccc(NC(=O)C2CCCN(S(=O)(=O)c3ccc(F)cc3)C2)cc1 (stereo not given)	x	-15%	8.3µM*	5%	17%
